The results in this text go back to PubChem BioAssay AID624481 (The Scripps Research Institute Molecular Screening Center, 2012).

The structures appear in SMILES notation. Calls of active or inactive are those of the source. Rule as the data show it: active = inhibition above about 50%; inactive = the rest.

For this experiment, the target named is Prolyl endopeptidase-like (Mus musculus) (UniProt Q8C167). Description: purified PREPL inhibitors, PREPL inhibitor project, biochemical, gel-based competitive ABPP, fluorescence, HTS hits (AID 624481). Particulars: at 20 µM, stronger effect = higher value.
Prolyl endopeptidase-like (Mus musculus), sequence (Q8C167 whole entry, looked up): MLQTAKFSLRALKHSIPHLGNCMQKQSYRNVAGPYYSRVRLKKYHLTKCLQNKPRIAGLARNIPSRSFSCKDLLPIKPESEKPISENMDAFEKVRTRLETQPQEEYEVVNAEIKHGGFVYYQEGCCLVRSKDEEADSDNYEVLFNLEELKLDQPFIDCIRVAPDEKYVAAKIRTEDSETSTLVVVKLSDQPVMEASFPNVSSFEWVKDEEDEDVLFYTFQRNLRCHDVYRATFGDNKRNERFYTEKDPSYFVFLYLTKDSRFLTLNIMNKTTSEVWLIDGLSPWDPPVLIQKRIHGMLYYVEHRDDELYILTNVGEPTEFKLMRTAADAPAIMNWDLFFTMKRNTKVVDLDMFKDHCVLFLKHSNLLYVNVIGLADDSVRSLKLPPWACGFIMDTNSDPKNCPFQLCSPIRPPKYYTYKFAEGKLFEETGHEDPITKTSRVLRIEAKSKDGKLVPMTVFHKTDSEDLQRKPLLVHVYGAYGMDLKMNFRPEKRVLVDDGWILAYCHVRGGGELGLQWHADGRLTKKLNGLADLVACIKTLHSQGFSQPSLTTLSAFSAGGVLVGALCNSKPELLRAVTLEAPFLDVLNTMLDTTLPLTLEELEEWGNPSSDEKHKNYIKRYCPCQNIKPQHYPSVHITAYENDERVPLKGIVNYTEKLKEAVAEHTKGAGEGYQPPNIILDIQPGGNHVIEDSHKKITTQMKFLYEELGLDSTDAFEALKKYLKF
Regarding `C1=C(c2c[nH]c3ccccc23)CCNC1`, the inhibition (in general, the drop in the measured response relative to a control, in per cent) is -17% (inactive).
On to `C=CCn1c(O)c(C(CC)=NCCc2c[nH]c3ccccc23)c(=O)[nH]c1=O`, for which the inhibition is 43% (inactive).
Then `COc1ccc2[nH]c(C)c(CCNCc3cc(OC)c4c(c3)OCO4)c2c1`, with -15% (inactive).
In the case of `O=C(c1ccc2c(c1)N(Cc1ccc(F)cc1)CCS2)N1CCC2(CC1)OCCO2` it was -13% (inactive); in that of `O=C(c1ccc2c(c1)N(Cc1ccccc1)CCS2)N1CCC2(CC1)OCCO2`, -19% (inactive).
In the case of `Clc1ccc(C[n+]2c(-c3ccccc3)cc(-c3ccccc3)cc2-c2ccccc2)cc1` it was -51% (inactive); in that of `CCOc1cccc(=NC2CCCCC2)c2c(C)[nH]c(C)c12`, 13% (inactive).
Consider `C=CCn1c(O)c(C(CC)=NCc2ccc3c(c2)OCO3)c(=O)[nH]c1=O`, for which the inhibition is 32% (inactive).
Then `CC(C)Cc1[nH]c(=O)c(C#N)c2c1CCC2`, with 57% (active); and `Brc1ccc(-[n+]2c(-c3ccccc3)cc(-c3ccccc3)cc2-c2ccccc2)cc1`, with -32% (inactive); and `Cc1ccc(CN2CCSc3ccc(C(=O)N4CCC5(CC4)OCCO5)cc32)cc1`, with -8% (inactive).
In the case of `NC(N)=NN=Cc1ccc(N(c2ccccc2)c2ccccc2)cc1` it was -64% (inactive).
Turning to `Cc1ccc(C[n+]2c(-c3ccc(C)cc3)cc(-c3ccc(C)cc3)cc2-c2ccc(C)cc2)cc1`, the inhibition was 1% (inactive).
Then `COc1ccc2[nH]c(C)c(CCNCc3cn(C)c4ccccc34)c2c1`, with 16% (inactive).
